Consider 20 compounds from PubChem BioAssay.

Experiment [1] deals with Glutathione S-transferase omega-1 (Homo sapiens) (UniProt P78417). Description: recombinant GSTO1 blockers, retest – biochemical, fluorescence polarization, triplicate, counter-screen for RBBP9 inhibitor project, confirmation (AID 2176;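 active = inhibition above the primary screen's cutoff, its mean inhibition plus 3 SD, cut at about 35% in these data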;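 also: loss of polarization as inhibitors block binding of rhodamine sulfonate ester activity probe; 0% = GSTO1 with DMSO and 100% = wells lacking GSTO1 enzyme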). The following applies: recombinant GSTO1, probe fluorescence polarization; at 5.96 µM; stronger effect = higher value. Background: Polarisation of emitted light reports the rotation of a fluorescent probe.

In experiment [2] the target is Protein phosphatase methylesterase 1 (Homo sapiens) (UniProt Q9Y570). Description: human PME-1 methylesterase inhibition confirmation – biochemical, fluorescence polarization, FP-Rh probe, triplicate (AID 2171).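 Also: 0% = enzyme with DMSO and 100% = wells lacking PME-1.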 As to conditions: recombinant PME-1, FP-Rh probe fluorescence polarization; at 5.9 µM; stronger effect = higher value.
The nature of experiment [3]: StAR promoter reporter inhibitors, counter-screen for LRH-1 inverse agonist project, cell-based, luminescence, high throughput (AID 651611; in the data active = inhibition above about 28%). The following applies: StAR promoter luciferase reporter counterscreen, at 3.6 µM, stronger effect = higher value.
Experiment [4] addresses Nuclear receptor subfamily 5 group A member 2 (Homo sapiens) (UniProt O00482). Description: NR5A2 activity suppression in reporter cells – cell-based, luminescence, confirmation (AID 651613; in the data active = inhibition above about 42%;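 also: HEK293T cells co-transfected with LRH-1 and StAR promoter luciferase reporter; 0% = vehicle wells and 100% = parental cells lacking receptor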). The following applies: cell-based LRH-1 luciferase reporter, inverse agonism; at 3.6 µM; stronger effect = higher value. A general note: In a reporter assay the amount or activity of a reporter protein is the signal.

Experiment [5] addresses Steroidogenic factor 1 (Homo sapiens) (UniProt Q13285). Description: inverse agonism at SF1 nuclear receptor – cell-based, luminescence, high throughput, counter-screen for LRH-1 inverse agonist project (AID 651614; in the data active = inhibition above about 44%;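 also: cells cotransfected with StAR promoter reporter and SF1 expression vector; 0% = vehicle on cells with receptor and 100% = vehicle on cells lacking receptor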). The following applies: cell-based SF1 luciferase reporter, at 3.6 µM, stronger effect = higher value. (In general: The purpose of a counterscreen is to sort out artefacts and off-target activity.)

Experiment [6] in a line: compounds suppressing VP16-driven luciferase signal – cell-based, luminescence, high throughput, counter-screen for LRH-1 inverse agonist project (AID 651615; in the data active = inhibition above about 33%). As to conditions: Gal4-VP16 luciferase reporter cells, at 3.6 µM, stronger effect = higher value.
The subject of experiment [7] is transactivating tegument protein VP16 (Human herpesvirus 1). Description: compounds suppressing VP16-driven luciferase signal – cell-based, luminescence, single concentration, counter-screen for SRC2 inhibitor project (AID 652007; in the data active = inhibition above about 36%). The following applies: cell-based VP16 transactivation luciferase reporter, at 8.9 µM, stronger effect = higher value.
The target of experiment [8] is Nuclear receptor coactivator 2 (Homo sapiens) (UniProt Q15596). Description: inhibition of GAL4-SRC2 driven luciferase expression – cell-based, luminescence, HEK293, triplicate, confirmation (AID 652008;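 active = mean inhibition above 46.5%, the solvent-only control mean plus 3 SD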;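 also: 0% = DMSO-treated cells and 100% = Gossypol at 36 µM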). As to conditions: HEK293 GAL4-SRC2 luciferase reporter, at 8.9 µM, stronger effect = higher value.
Experiment [9] concerns the target Nuclear receptor coactivator 1 (Homo sapiens) (UniProt Q15788). Description: NCOA1 GAL4-fusion reporter inhibition – cell-based, luminescence, quadruplicate, confirmation (AID 588820;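 active = mean inhibition above 46.68%, the untreated control wells mean plus 3 SD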;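 also: 0% = DMSO wells and 100% = gossypol 36 µM treated wells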). As to conditions: HEK293 GAL4-SRC1 luciferase reporter, at 3.6 µM, stronger effect = higher value.
The nature of experiment [10]: repression of VP16-driven luciferase reporter – cell-based, luminescence, high throughput, counter-screen for SRC1 inhibitor project (AID 588824; in the data active = inhibition above about 25%). The following applies: cell-based VP16 transactivation luciferase luminescence; at 3.6 µM; stronger effect = higher value.
Experiment [11] concerns the target Platelet-activating factor acetylhydrolase (Homo sapiens) (UniProt Q13093). Description: inhibition of plasma PAF acetylhydrolase – biochemical, fluorescence polarization, human, confirmation (AID 463230;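 active = mean inhibition of the triplicate above the hit cutoff set for the earlier primary screen, cut at about 25% in these data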;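 also: 0% = enzyme with DMSO and 100% = wells lacking pPAFAH enzyme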). As to conditions: recombinant pPAFAH, FP-Rh probe fluorescence polarization; at 3.39 µM; stronger effect = higher value.
Experiment [12] can be described thus: reduced OD of T4-infected AddAB+ E. coli – absorbance, E. coli V3065, T4 phage, triplicate, AddAB inhibitor project, confirmation (AID 488942;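 active = mean inhibition above a set limit taken from the earlier primary screen, cut at about 13% in these data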;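 also: higher means less bacterial growth since AddAB block lets phage replicate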). The following applies: E. coli V3065 expressing H. pylori AddAB, at 11.9 µM, stronger effect = higher value, T4 phage with gene 2 nonsense mutations.
Experiment [13] in a line: reduced OD of phage-infected RecBCD+ V66 E. coli – absorbance, mutant T4 phage, counter-screen for AddAB inhibitor project (AID 488955;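 active = mean inhibition above the mean of solvent-only control wells plus 3 SD, cut at about 4% in these data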;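 also: optical density read after an 18 h incubation at 37 °C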). The following applies: OD growth, at 11.9 µM, stronger effect = higher value.
Experiment [14] can be described thus: bacterial growth inhibitors – absorbance, counter-screen for AddAB inhibitor project, confirmation (AID 488956; in the data active = inhibition above about 25%). As to conditions: bacterial viability, absorbance (AddAB counterscreen); at 11.9 µM; stronger effect = higher value.
In experiment [15] the target is Platelet-activating factor acetylhydrolase IB subunit alpha1 (Homo sapiens) (UniProt Q15102). Description: inhibition of PAF acetylhydrolase 1B subunit 3 – biochemical, fluorescence polarization, human, confirmation (AID 493032;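 active = average inhibition over triplicate runs above the hit cutoff set in the earlier primary screen, cut at about 25% in these data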;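 also: 0% = enzyme with DMSO and 100% = wells lacking PAFAH1B3 protein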). As to conditions: recombinant PAFAH1B3, FP-Rh activity-based probe, at 3.39 µM, stronger effect = higher value.
Experiment [16] has as its target Serine protease HTRA1 (Homo sapiens) (UniProt Q92743). Description: confirming inhibition of human HTRA1 – biochemical, fluorescence polarization, confirmation (AID 540248;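 active = mean inhibition over three repeats above a set limit taken from the earlier primary screen, cut at about 37% in these data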;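 also: 0% = HTRA1 with DMSO and 100% = wells lacking HTRA1; inhibitors block probe binding so polarization drops and inhibition rises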). As to conditions: recombinant HTRA1, FP-rhodamine activity-based probe, at 5.96 µM, stronger effect = higher value.
Experiment [17] deals with Oxytocin receptor (Homo sapiens) (UniProt P30559). Description: oxytocin receptor activation, retest of hits – fluorescence, CHO-OTR cells, triplicate, confirmation (AID 434963;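 active = mean activation above about 20% derived from the earlier single-dose screen, limit read from the data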;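 also: peak over minimum fluorescence ratio per well during a 100 second FLIPR read; 0% = DMSO alone and 100% = oxytocin high control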). The following applies: Fluo-8 calcium fluorescence, agonist, at 3 µM, stronger effect = higher value.
The target of experiment [18] is Vasopressin V1a receptor (Homo sapiens) (UniProt P37288). Description: activators of vasopressin V1R in CHO cells – cell-based, triplicate, fluorescence, counter-screen for OXTR agonist project (AID 434991;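 active = mean activation over triplicate exceeds the hit threshold set in the earlier primary screen, cut at about 20% in these data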;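 also: peak over basal fluorescence ratio within a 100 second read; 0% = DMSO alone and 100% = 3 nM vasopressin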). The following applies: Fluo-8 calcium fluorescence, at 3 µM, stronger effect = higher value.
The target in experiment [19] is Lytic switch protein BZLF1 (Epstein-Barr virus (strain B95-8)) (UniProt P03206). Description: blockers of Zta-ZRE DNA complex – biochemical, fluorescence polarization, triplicate, confirmation (AID 2361;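 active = mean inhibition across triplicate runs above the hit threshold derived for the original primary screen, cut at about 33% in these data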;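 also: 0% = Zta with DMSO and 100% = wells lacking Zta protein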). The following applies: Zta-ZRE DNA binding, at 11.1 µM, stronger effect = higher value.
Experiment [20] relates to Epstein-Barr virus nuclear antigen 1 (EBNA-1), Human herpesvirus 4. Description: blockers of EBV EBNA-1 binding to DNA – biochemical, fluorescence polarization, counter-screen for ZTA inhibitor project (AID 2362; call rule not given here). The following applies: EBNA-1 DNA binding, at 14.8 µM, stronger effect = higher value.
In experiment [21] the target is Receptor-interacting serine/threonine-protein kinase 2 (Homo sapiens) (UniProt O43353). Description: inhibitors of RIPK2 association with NOD2 – fluorescence, CHO cells, BLA complementation, triplicate, confirmation (AID 624370;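 active = mean inhibition across replicates above a set limit taken from the earlier primary screen, cut at about 21% in these data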;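 also: 0% = DMSO-only wells and the high end = clavulanate BLA-blocked wells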). As to conditions: CCF4 FRET, at 4.98 µM, stronger effect = higher value.
Experiment [22] can be described thus: BLA reporter readout interference – cell-based, CHO-K1 CMV-bla, CCF4 FRET, fluorescence, artefact control for NOD2-RIPK2 interaction inhibitor project, confirmation (AID 624371;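 active = mean inhibition above the low-control mean inhibition plus three low-control SD, cut at about 11% in these data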;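 also: 0% = DMSO only wells and 100% = clavulanate high control wells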). The following applies: CCF4 FRET ratio, counterscreen, at 4.98 µM, stronger effect = higher value.

A number with no mark means an inactive call. This is one part of the list. Activity calls are given as the source filed them.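 The calls were made as follows, unless noted: active = inhibition above the hit cutoff set in the earlier primary screen (cut at about 27% in these data); inactive = the rest.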

What is called inhibition is the change of the read-out against control, counted positive when it falls.

Chain of Nuclear receptor coactivator 2 (Homo sapiens) (Q15596 whole entry, looked up, the tested form may be a part): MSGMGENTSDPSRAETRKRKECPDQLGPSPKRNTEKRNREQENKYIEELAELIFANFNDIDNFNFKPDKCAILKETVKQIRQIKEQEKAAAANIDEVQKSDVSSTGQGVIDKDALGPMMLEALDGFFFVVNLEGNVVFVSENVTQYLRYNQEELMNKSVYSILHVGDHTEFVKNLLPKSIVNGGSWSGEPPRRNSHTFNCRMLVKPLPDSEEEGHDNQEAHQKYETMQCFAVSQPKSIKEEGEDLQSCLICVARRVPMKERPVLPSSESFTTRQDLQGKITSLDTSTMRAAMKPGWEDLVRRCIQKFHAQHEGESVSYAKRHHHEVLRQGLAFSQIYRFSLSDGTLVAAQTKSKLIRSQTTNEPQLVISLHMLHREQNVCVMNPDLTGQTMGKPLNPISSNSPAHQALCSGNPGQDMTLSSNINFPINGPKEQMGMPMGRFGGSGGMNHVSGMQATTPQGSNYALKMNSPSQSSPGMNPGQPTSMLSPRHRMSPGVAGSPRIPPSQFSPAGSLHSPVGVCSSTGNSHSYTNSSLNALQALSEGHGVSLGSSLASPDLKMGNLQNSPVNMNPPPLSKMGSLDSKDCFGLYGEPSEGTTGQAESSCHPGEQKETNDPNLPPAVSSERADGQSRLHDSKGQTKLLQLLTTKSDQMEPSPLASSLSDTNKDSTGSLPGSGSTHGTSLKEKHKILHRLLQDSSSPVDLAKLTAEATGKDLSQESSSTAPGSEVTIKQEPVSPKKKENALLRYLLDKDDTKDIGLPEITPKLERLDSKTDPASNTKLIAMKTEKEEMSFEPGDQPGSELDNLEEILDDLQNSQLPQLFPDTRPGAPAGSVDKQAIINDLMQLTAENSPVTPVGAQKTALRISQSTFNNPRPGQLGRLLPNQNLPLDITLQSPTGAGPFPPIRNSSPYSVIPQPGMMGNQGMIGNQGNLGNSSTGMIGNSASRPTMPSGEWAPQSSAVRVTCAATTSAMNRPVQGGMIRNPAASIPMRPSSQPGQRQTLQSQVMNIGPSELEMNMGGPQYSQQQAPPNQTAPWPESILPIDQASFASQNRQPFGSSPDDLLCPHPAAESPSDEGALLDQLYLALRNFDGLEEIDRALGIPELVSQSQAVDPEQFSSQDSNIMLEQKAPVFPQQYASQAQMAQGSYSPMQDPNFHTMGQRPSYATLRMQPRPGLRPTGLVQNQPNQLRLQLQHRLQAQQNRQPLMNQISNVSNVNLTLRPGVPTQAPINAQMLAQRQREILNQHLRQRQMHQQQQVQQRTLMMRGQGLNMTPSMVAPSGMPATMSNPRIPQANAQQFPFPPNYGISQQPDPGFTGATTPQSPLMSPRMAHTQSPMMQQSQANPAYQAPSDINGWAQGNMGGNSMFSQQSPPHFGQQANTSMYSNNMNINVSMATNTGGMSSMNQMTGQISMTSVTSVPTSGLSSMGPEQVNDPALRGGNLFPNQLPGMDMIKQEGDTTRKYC
Chain of Nuclear receptor subfamily 5 group A member 2 (Homo sapiens) (O00482 whole entry, looked up): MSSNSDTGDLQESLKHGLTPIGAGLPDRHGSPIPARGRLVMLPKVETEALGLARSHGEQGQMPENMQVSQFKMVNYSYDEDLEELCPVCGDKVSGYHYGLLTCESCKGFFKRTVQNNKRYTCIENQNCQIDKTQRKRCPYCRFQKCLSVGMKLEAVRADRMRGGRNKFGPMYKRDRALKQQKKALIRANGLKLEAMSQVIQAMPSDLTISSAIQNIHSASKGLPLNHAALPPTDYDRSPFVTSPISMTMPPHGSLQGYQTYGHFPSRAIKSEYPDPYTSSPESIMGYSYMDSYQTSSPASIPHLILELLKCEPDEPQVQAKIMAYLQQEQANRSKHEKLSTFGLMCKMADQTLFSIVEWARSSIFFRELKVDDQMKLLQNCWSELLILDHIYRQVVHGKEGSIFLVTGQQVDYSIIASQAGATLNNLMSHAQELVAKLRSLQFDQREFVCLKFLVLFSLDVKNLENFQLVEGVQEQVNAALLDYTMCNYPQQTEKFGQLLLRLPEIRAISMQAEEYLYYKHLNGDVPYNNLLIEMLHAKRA
Chain of Protein phosphatase methylesterase 1 (Homo sapiens) (Q9Y570 whole entry, looked up): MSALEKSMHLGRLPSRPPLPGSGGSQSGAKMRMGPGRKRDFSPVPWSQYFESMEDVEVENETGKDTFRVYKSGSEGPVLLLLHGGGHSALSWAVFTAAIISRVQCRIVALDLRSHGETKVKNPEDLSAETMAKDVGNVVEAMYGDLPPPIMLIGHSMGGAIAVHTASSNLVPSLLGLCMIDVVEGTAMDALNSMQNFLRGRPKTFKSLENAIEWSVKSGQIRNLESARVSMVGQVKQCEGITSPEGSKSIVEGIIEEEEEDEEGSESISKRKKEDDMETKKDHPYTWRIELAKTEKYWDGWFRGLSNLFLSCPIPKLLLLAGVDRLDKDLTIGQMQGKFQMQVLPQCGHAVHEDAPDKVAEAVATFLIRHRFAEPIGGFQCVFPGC
Chain of Steroidogenic factor 1 (Homo sapiens) (Q13285 whole entry, looked up): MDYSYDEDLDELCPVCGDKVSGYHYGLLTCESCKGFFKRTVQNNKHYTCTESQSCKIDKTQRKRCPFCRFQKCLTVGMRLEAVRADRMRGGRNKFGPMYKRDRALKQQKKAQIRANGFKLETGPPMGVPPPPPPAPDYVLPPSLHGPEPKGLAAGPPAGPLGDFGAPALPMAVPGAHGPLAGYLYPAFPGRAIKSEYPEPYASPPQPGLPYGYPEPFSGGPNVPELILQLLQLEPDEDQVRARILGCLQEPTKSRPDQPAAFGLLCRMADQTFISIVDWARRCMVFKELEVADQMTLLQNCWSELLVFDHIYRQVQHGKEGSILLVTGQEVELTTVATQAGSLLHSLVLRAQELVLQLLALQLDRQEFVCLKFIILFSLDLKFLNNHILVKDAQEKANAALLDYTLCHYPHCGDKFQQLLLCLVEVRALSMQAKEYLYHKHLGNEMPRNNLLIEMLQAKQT
Chain of Vasopressin V1a receptor (Homo sapiens) (P37288 whole entry, looked up): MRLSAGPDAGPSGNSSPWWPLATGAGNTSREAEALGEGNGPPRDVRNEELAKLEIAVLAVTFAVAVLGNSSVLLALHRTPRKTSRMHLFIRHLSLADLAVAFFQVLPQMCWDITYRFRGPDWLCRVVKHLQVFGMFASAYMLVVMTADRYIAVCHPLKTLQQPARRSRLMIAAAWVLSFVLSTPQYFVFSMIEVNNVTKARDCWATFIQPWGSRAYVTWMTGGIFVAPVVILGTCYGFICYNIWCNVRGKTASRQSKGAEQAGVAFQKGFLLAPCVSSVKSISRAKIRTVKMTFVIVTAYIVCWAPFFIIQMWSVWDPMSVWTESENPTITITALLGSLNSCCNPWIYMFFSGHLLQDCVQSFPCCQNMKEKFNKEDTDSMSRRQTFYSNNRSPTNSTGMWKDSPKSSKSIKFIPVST
Chain of Platelet-activating factor acetylhydrolase IB subunit alpha1 (Homo sapiens) (Q15102 whole entry, looked up): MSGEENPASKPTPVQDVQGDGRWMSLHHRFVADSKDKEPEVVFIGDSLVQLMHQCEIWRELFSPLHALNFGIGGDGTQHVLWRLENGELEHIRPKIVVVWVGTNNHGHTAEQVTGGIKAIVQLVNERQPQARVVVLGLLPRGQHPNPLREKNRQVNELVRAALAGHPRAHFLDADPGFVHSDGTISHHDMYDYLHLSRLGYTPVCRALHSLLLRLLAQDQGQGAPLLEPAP
Chain of Glutathione S-transferase omega-1 (Homo sapiens) (P78417 whole entry, looked up): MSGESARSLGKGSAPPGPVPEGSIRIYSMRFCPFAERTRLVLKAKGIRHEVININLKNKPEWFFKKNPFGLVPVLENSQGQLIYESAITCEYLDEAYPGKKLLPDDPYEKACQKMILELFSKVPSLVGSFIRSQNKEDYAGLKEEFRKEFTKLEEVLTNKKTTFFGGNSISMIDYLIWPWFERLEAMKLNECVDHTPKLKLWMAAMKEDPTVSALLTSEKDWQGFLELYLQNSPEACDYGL
Chain of Lytic switch protein BZLF1 (Epstein-Barr virus (strain B95-8)) (P03206 whole entry, looked up): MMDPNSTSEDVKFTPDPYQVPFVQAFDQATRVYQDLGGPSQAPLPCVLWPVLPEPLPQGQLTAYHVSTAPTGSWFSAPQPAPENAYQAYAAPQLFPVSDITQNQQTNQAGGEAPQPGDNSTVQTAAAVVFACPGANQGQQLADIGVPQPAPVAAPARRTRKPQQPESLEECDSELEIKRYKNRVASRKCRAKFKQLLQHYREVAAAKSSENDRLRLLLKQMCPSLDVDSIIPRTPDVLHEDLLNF
Chain of Oxytocin receptor (Homo sapiens) (P30559 whole entry, looked up): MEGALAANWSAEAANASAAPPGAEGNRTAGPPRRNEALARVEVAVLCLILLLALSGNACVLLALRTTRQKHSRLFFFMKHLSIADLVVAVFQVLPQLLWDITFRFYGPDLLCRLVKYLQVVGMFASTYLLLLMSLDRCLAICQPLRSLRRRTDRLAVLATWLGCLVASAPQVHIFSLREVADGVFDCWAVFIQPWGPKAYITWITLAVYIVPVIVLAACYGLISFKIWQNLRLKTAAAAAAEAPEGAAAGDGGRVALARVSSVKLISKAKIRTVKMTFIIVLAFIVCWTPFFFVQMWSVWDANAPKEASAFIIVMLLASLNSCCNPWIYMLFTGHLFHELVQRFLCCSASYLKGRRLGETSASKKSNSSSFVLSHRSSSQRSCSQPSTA
Chain of Receptor-interacting serine/threonine-protein kinase 2 (Homo sapiens) (O43353 whole entry, looked up): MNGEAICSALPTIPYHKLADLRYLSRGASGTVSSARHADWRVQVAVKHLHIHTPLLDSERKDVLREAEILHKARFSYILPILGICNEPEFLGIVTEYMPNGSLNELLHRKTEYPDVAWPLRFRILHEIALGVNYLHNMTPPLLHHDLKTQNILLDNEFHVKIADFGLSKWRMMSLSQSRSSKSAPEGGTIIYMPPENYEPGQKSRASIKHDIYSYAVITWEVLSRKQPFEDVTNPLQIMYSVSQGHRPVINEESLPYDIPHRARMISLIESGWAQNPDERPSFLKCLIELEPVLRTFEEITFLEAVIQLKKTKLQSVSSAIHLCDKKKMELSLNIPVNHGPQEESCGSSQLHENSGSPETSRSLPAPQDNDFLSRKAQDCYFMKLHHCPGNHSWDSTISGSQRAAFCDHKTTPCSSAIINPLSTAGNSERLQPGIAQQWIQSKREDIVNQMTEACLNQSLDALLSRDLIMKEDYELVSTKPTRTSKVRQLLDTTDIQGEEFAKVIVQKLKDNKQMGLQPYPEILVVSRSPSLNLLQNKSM

Consider `COC(=O)CCCC1=CC2=C(c3ccccc3)C(=O)C(C)(OC(=O)C3CCCC3)C(=O)C2=CN1c1ccc(OC)cc1` (configuration not stated), for which the inhibition in experiment [1] is 16.9%.

With `Nc1ccc2oc(-c3cc(Br)ccc3Cl)nc2c1`, the inhibition is 9.02% in experiment [2]; -34.3% in [3]; 45.4% (active) in [4]; 32.9% in [5]; -44.9% in experiment [6].

Take `O=C1C(Cl)=C(Nc2ccc3cn[nH]c3c2)C(=O)c2ccccc21`: the inhibition is 31.7% (active) in [2], -24% in experiment [7] and 52.9% (active) in experiment [8].

In the case of `COc1ccc2c(c1)[nH]c1c(N3CCN(Cc4ccc5c(c4)OCO5)CC3)ncnc12`, the inhibition in experiment [2] was 14.8%; in experiment [4], 50.2% (active); in experiment [5], 53.7% (active).

Regarding `CCCCn1c(NS(=O)(=O)c2ccccc2)c(S(=O)(=O)c2ccc(C)cc2)c2nc3ccccc3nc21`, the inhibition was 11.6% in experiment [2]; 15.2% in experiment [3]; 19.7% in experiment [4]; 24.9% in [5]; -6.99% in experiment [6].

In the case of `CCCn1nc([N+](=O)[O-])c(C(C#N)c2nc3ccccc3s2)c(Cl)c1=O` (configuration not stated), the results for the inhibition in experiment [2], in [7] and in experiment [8] were 28.7% (active), 20.4% and 20.3%, respectively.

Turning to `COc1ccccc1CCCNC(=O)C1CCC(=O)N(CCN2CCOCC2)C1` (configuration not stated), in experiment [1], the inhibition was 5.53%.

`Fc1ccc2[nH]c3c(N4CCN(c5ccccc5)CC4)ncnc3c2c1`: the inhibition is 26.3% (active) in experiment [2], 2.85% in experiment [9] and 15.6% in [10].

With `COc1ccc(N2CCN(c3ncnc4c3[nH]c3ccccc34)CC2)cc1`, the results for the inhibition in experiment [2], in [9] and in [10] were 28% (active), 3.21% and 24.6%, respectively.

For `NNC(=O)c1oc2nc(-c3ccccc3)cc(-c3ccco3)c2c1N`, the inhibition in experiment [11] was 18.2%.

Take `O=C(c1[nH]ncc1-c1ccc(Cl)cc1)C1CO1` (configuration not stated): the results for the inhibition in experiment [12], in experiment [13] and in experiment [14] were 57.3% (active), 7.58% (active) and 34.3% (active), respectively.

For the compound `O=C1Nc2c(Br)cc(Br)cc2C1(O)N1CCOCC1` (configuration not stated), the inhibition in [15] was 8.59%.

As to `CC(=O)N(C1=C(Cl)C(=O)c2ccccc2C1=O)c1ccc(C(=O)O)cc1`, in experiment [15], the inhibition is 25.6% (active).

With `Oc1ccc(CNc2ccccc2O)cc1`, the inhibition in experiment [16] was 29%.

On to `Cc1cccc(N2CCN(c3ccc(NC(=O)/C=C\C(=O)O)cc3)CC2)c1`, for which the inhibition in experiment [16] is 6.16%.

`CC1=CC(C)(C)Nc2ccc(OC(=O)CN3C(=O)C4CCCCC4C3=O)cc21` (configuration not stated): the results for the inhibition in [7] and in experiment [8] were -22.9% and 27.4%, respectively.

Regarding `CC1(C)CC[C@@]2(C(=O)O)C(C1)C1=CCC3[C@@]4(C)CC[C@H](O)C(C)(C)C4CC[C@@]3(C)[C@]1(C)C[C@H]2O` (some centres not stated), the activation in [17] is 67.3% (active); in [18] it was 1.34%.

Consider `CCN1CCN(CCNC(=O)c2ccc(/C=C3/Sc4ccccc4N(Cc4cccc(C)c4)C3=O)cc2)CC1`, for which the inhibition in [19] was 49.5% (active); in experiment [20], 1.16%.

As for `CN1CCN(CCCNC(=O)c2ccc(/C=C3\Oc4ccccc4N(Cc4ccc(Cl)cc4)C3=O)cc2)CC1`, the inhibition in [19] is 51.8% (active); in experiment [20], -1.35%; in experiment [21] it was 29% (active); in [22] it was 12% (active).

With `NC(=O)C1=C[C@H](c2csc3ccccc23)C[C@H](OCc2ccc(CO)cc2)O1`, the activation was 17.8% in experiment [17] and 10.2% in [18].
